From paper PMC12136788
Changes are numbered by the printed parent chain. Whole data set: some 5,800 sequences, median “enrichment r” near 0.54, cut for the highest 2% near 16. The list comes from a sample in which the highest values are over-represented; it also holds similar and randomly drawn sequences.

B1: ENSG00000107863:be:win_3301|CDS|ENSG00000107863|bound_else_gene|NA|bound_elsewhere_windowed (ssRNA)
RNA: GGGAGUUCUACAGUCCGACGAUCAAGGAAGAGUCGGAAAGGAAACUUCUCAGUAAAGAUGAUACCAGUCCCCCAAAAGACAAAGGCACAUGGAGAAAAGGCAUUCCAAGUAUCAUGAGAAAGACAUUUGAGAAAAAGCCAACUCAACAGAGGAUUGAGCAUCA
B2: ENSG00000136451:be:win_2301|3pUTR|ENSG00000136451|bound_else_gene|NA|bound_elsewhere_windowed (ssRNA)
RNA: GGGAGUUCUACAGUCCGACGAUCAAAAAUCUACAAAUUGUGUUUUGCUAAGAAAAGCCUCAACUGACAGAGGAGAAGUCAAGUGUGUGGACAGGCAAGCUCCUAAUAAACAGAGUCCAGUGGGAUUCCUAUUUAGGAGCCAAGCAACAGAGGAUUGAGCAUCA
B3: chr10:123166816:123166917:+|3pUTR|ENSG00000154473|unk|FALSE|unique (ssRNA)
RNA: GGGAGUUCUACAGUCCGACGAUCAAAAACUUAAAGGUAUAUUAGCAGGUUAGCCUUUGUUCUGUGGGAGAUCCAGGCCUUGUUAGAAGGACCAAGGCCAGAAUGCCCAGUUUAGCCUUAGCAUUCAAACCCUUCAUUGUUUUUCAACAGAGGAUUGAGCAUCA
B4: chr12:48653210:48654175:-|three_prime_utr|ENSG00000139620|control|control|control (ssRNA)
RNA: GGGAGUUCUACAGUCCGACGAUCGCACCAUUGUCUCAGAGUGGAUUGGCUACUGCAAAUGGGAAGCCAGAACCCACUUCUAUUAGUUGAUAGUUUGGGGAACCAUUUUACUUUGGUGGAUUUAAAUUUCUCGUUCUUCAAAGACAACAGAGGAUUGAGCAUCA
B5: chr10:119167843:119167906:-|3pUTR|ENSG00000165672|msi1_unk|FALSE|overlapping (ssRNA)
RNA: GGGAGUUCUACAGUCCGACGAUCUGCAUGAUCCCUCAUCCCUGAAAUUGAGUUUAUGUAGUCAUUUUACUUAUUUUAUUCAUUAGCUAACUUUGUCUAUGUAUAUUUCUAGAUAUUGAUUAGUGUAAUCGAUUAUAAAGGAUACAACAGAGGAUUGAGCAUCA
B6: chr1:229660051:229660152:+|3pUTR|ENSG00000135763|msi1|FALSE|bound_elsewhere (ssRNA)
RNA: GGGAGUUCUACAGUCCGACGAUCCUCAUUCAUAGUCUCAGUUACCCAGAUAACCUCGGUUGUCACCUUGGAGUAUCUUGUUGUAGUCCCUUUACUAUGUGUAUGUAUAUAGAUGUGCAUAUAAAUAUAUAUAGUAGCUAAAUUCAACAGAGGAUUGAGCAUCA
B7: chr7:107760707:107760808:+|3pUTR|ENSG00000105879|unk|FALSE|unique (ssRNA)
RNA: GGGAGUUCUACAGUCCGACGAUCAAACAUGAAAUAUGUAGUAUGCAGAUAUCAUUUAUUAGAUAGUUUGUAGUGUAUACAUUUAGAACAUACUUCUUUUGACAAAGGGUGAUCUGAUUGCUAAUUUACCAUUUUAUUCUGUCACAACAGAGGAUUGAGCAUCA
B8: chr3:62294290:62294391:+|3pUTR|ENSG00000144724|msi1|FALSE|unique (ssRNA)
RNA: GGGAGUUCUACAGUCCGACGAUCAACUAGUCCUCUAAAAAUUCCCUAUUACUCCUAUAGCAAUCUAAUAAAAACUACCUACAUAGUUACUGUUUUCUUUCCUUCUUUGCCAAAUGUUUUAUAAUAAAUCUCUUAAUUACAUACCAACAGAGGAUUGAGCAUCA
B9: chr7:107760707:107760808:+|3pUTR|ENSG00000105879|unk|total|mutant (ssRNA)
RNA: B7 RNA with U38C, A39C, U59C, A60C, U63C, A64C, U70C, A71C, U83C, A84C
B10: chr17:77216858:77216994:+|3pUTR|ENSG00000129657|unk|FALSE|bound_elsewhere (ssRNA)
RNA: GGGAGUUCUACAGUCCGACGAUCUGUUUCUACCUUUAGUACCUUGCCACUCUUUUAAAACGCUGCUGUCAUUUCCCAUUUCUUAGUACUAAUGAUUCUUUGAUUCUCCCUCUAUUAUGUCUUAAUUCACUUUCCUUCCUAAAUCAACAGAGGAUUGAGCAUCA
B11: chr1:965281:965395:+|3pUTR|ENSG00000187961|unk|total|mutant (ssRNA)
RNA: GGGAGUUCUACAGUCCGACGAUCCCAUCCGUUCACGUCUCUGCAUCCAUUCCUUCAUGUCUUUAUUCCGUUGUUUAUUUAUUCCGUUAUUUAUCUUAUUUAUUGAGGGGUGAGGAGUGCCACGGCUGCCCGUUUACACCUUUACAACAGAGGAUUGAGCAUCA
B12: chr1:162523450:162523604:+|3pUTR|ENSG00000152332|msi1|total|mutant (ssRNA)
RNA: GGGAGUUCUACAGUCCGACGAUCAGACUAAGUUGUGCCAGAUGUAAAUCAACCCCUCUUUCCGUUUACUUCCGACUUUGUAUCCGCUCAUCUUUUUUGCCGUAAAUCUACCGUUUUAAGGUUUCUCAAGAUGUGGCUCUACCUCAACAGAGGAUUGAGCAUCA
B13: chr11:130144177:130144243:+|3pUTR|ENSG00000084234|msi1_unk|total|mutant (ssRNA)
RNA: GGGAGUUCUACAGUCCGACGAUCAUGAGGGUGUCCGCUGCUGCUUUCCUUCGGAAUCCAGUGCUUCCACAGAGAUCCGCCUGCCGCUUAUAUUUGACAUUCUUCACUGUCUGUUGUUUACCUACCGCCGCUUUUUACCGUUCACAACAGAGGAUUGAGCAUCA
B14: chr3:62294290:62294391:+|3pUTR|ENSG00000144724|msi1|total|mutant (ssRNA)
RNA: B8 RNA with U27C, A28C, U57C, A58C, U83C, A84C
B15: chr1:965281:965395:+|3pUTR|ENSG00000187961|unk|FALSE|unique (ssRNA)
RNA: B11 RNA with C67U, C68A, C83U, C84A
B16: chr1:162523450:162523604:+|3pUTR|ENSG00000152332|msi1|FALSE|unique (ssRNA)
RNA: B12 RNA with C61U, C62A, C71U, C72A, C83U, C84A, C99U, C100A, C110U, C111A

These binders were tested against MSI1 full-length (mouse, UniProt Q61474 1-362) (assay: nsRBNS (natural sequence RNA bind-n-seq); RBNS binding buffer (assumed for nsRBNS): 25 mM Tris pH 7.5, 150 mM KCl, 3 mM MgCl2, 0.01% Triton X-100, 500 ug/ml BSA, 20 U/ml SUPERase-In, 4 C; UNK is unkempt and MSI1 is Musashi-1; names of the RNAs are library labels; protein concentration not given here; high values mean tight binding).
Sequence of MSI1 full-length (Q61474 whole entry): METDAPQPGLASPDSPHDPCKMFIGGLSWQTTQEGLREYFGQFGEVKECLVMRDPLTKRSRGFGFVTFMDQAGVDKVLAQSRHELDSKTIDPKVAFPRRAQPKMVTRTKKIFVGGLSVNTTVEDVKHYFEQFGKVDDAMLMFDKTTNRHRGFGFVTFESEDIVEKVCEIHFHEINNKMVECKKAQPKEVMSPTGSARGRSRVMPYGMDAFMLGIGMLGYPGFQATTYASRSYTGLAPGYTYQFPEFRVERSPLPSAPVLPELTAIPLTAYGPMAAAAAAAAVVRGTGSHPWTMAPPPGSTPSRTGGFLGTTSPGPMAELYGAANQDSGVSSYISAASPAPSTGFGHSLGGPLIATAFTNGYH
Work on B1 yielded a binding signal of 0.359 enrichment R.
B2 gave a binding signal of 0.431 enrichment R.
B3 showed a binding signal of 5.77 enrichment R.
B4 was tested, and the binding signal was 0.61 enrichment R.
Work on B5 yielded a binding signal of 1.93 enrichment R.
For B6, the binding signal was 3.57 enrichment R.
With B7 the binding signal was 56.7 enrichment R.
B8 gave a binding signal of 32 enrichment R.
In the case of B9, the binding signal is reported as 0.319 enrichment R.
With B10 the binding signal was 6.66 enrichment R.
With B11 the binding signal was 8.96 enrichment R.
B12 showed a binding signal of 0.276 enrichment R.
B13 showed a binding signal of 0.557 enrichment R.
Binder B14 has a binding signal of 8.49 enrichment R.
B15 gave a binding signal of 64.6 enrichment R.
For B16, the binding signal was 19.3 enrichment R.
